Data on 39 compounds can be found in PubChem BioAssay (Tox21).

A short description of assay [1]: qHTS assay to identify small molecule agonists of the RXR signaling pathway - cell viability counter screen (AID 1159529). For activity change, negative = cytotoxicity: series mostly up to about 77 µM. Note: nearly all actives have a fitted effect of over 50% in size. Note: potency is the fitted concentration of half-maximal effect. In outline:
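RXR-alpha-UAS-bla HEK 293T cells in medium with 2% charcoal-stripped FBS were pre-incubated 5 hr, then compound-treated 16 hr at 37 C. Viability was read by CellTiter-Glo luminescence in the same wells as the beta-lactamase assay, with tetraoctyl ammonium bromide as positive control.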

A short description of assay [2]: qHTS assay to identify small molecule antagonists of the retinoid acid receptor (RAR) signaling pathway - cell viability counter screen (AID 1159551). Note: nearly all actives have a fitted effect of over 35% in size. The method, boiled down: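 C3RL4 RARE-luciferase cells, 1,000/well, incubated overnight, then dosed with compound plus 1 uM retinol (final). After 6 hr at 37 C, viability read by CellTiter-Glo ATP luminescence following 30 min at room temperature.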

The nature of assay [3]: qHTS assay to identify small molecule agonists of the retinoic acid receptor (RAR) signaling pathway (AID 1159553). In outline:
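C3RL4 RARE-luciferase cells were seeded at 1,000/well and grown overnight at 37 C, then exposed to compounds for 6 hr at 37 C, 5% CO2. Luciferase reagent was added and luminescence was read after 30 min at room temperature.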
For orientation: Quantitative high-throughput screening tests each substance at several concentrations.

A short description of assay [4]: qHTS assay to identify small molecule antagonists of the estrogen related receptor (ERR) signaling pathway from Tox21 library - cell viability counter screen (AID 1224834). Note: nearly all actives have a fitted effect of over 30% in size. Note: potency is the fitted concentration of half-maximal effect. The method, boiled down:
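ERR reporter cells, 2,000 per well, rested 6 h, then exposed to compound in DMSO for 17.5 hours at 37 C. Viability read as fluorescence after 30 min with CellTiter-Fluor.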

Assay [5] is described as follows: qHTS assay to identify small molecule antagonists of the retinoic acid receptor (RAR) signaling pathway (AID 1159552; note: nearly all actives have a fitted effect of over 50% in size). In outline:
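Retinol signaling pathway inhibitors screened in C3RL4 RARE-luciferase reporter cells seeded overnight at 37 C, then compounds added with 1 uM (final) retinol as pathway substrate. After 6 hr at 37 C, luciferase luminescence read after 30 min at room temperature.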

Assay [6] can be described thus: qHTS assay to identify small molecule antagonists of the estrogen related receptor (ERR) signaling pathway (AID 1224819;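 note: luminescence from an ERR-driven luciferase reporter measured with One-Glo reagent; series mostly up to about 46 µM; nearly all actives have a fitted effect of over 50% in size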). In outline: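 ERR reporter cell line (NTP) plated at 2,000 cells/well, settled 6 h at 37C/5% CO2, then exposed to LOPAC compounds for 18 h at 37C. One-Glo luciferase luminescence read after 30 min at room temperature.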
Assay [7] is described as follows: qHTS assay to identify small molecule agonists of the estrogen related receptor (ERR) signaling pathway (AID 1224820). In outline: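 Cells: ERR line from NTP, 2,000/well. Pre-incubation 6 h, 37 C/5% CO2. Compound (DMSO) pin transfer, 18 h 37 C. One-Glo, 30 min RT, luminescence.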
For assay [8], the system named is estrogen-related receptor alpha (ERRalpha) with PGC-1alpha coactivator, human. Put plainly: qHTS assay to identify small molecule antagonists of the estrogen related receptor signaling pathway with the pleiotropic PPARgamma coactivator (PGC) (AID 1224821; calls by dose curve;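 note: series mostly up to about 46 µM; lower luminescence signal means antagonism of PGC/ERR signalling; nearly all actives have a fitted effect of over 50% in size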). In outline:
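Luminescent read-out (One-Glo, 30 min at room temperature) following 18 h treatment of PGC/ERR cells at 37 C with compounds delivered in DMSO. Cells had settled 6 h at 37 C/5% CO2 before dosing.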

The nature of assay [9]: qHTS assay to identify small molecule antagonists of the estrogen related receptor signaling pathway with the pleiotropic PPARgamma coactivator (PGC) cell viability counter screen (AID 1224822; note: series mostly up to about 46 µM). The method, boiled down: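 PGC/ERR cells rested 6 h, then compound-treated 17.5 h at 37 C. CellTiter-Fluor added for 30 min at 37 C, viability measured by fluorescence intensity.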

Assay [10] in a line: qHTS assay to identify small molecule agonists of the estrogen related receptor signaling pathway with the pleiotropic PPARgamma coactivator (PGC) (AID 1224823). The method, boiled down: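 Steps: plate PGC/ERR cells at 2,000 cells/well; incubate 6 h, 37 C/5% CO2; pin-transfer compounds (DMSO); incubate 18 h, 37 C; add One-Glo; 30 min RT; read luminescence.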

The structures appear in SMILES notation. Records with an inconclusive call do not appear. Values without a mark were called inactive. Active and inactive are the calls of the source. Unless noted, calls come from the whole dose curve; as a rule, active = well fitted curve in the direction sought with a large enough effect in the repeat runs; inconclusive = weak or mixed curves; inactive = no such curve, though single readings can be large; an effect the other way counts as inactive or inconclusive.
% is set by controls: 0 for no effect and ±100 for the full control effect.

In the case of `CC[C@@H]1C[C@H](N(Cc2cc(C(F)(F)F)cc(C(F)(F)F)c2)C(C)=O)c2cc(C(F)(F)F)ccc2N1C(=O)OC(C)C`, the Potency result in assay [1], in assay [2], in [3] and in [4] was “inactive” throughout.

For `N#CCCNCCC#N`, the Potency entry in assay [1], in assay [2] and in assay [4] was “inactive” throughout.

As for `CCOC(=S)SSC(=S)OCC`, the Potency entry in assay [1], in assay [2] and in assay [4] was “inactive” throughout.

With `CCCc1ccccc1`, the Potency entry in assay [1], in assay [5], in [3] and in assay [4] was “inactive” throughout.

As to `c1ccc(-c2nc[nH]c2-c2ccccc2)cc1`, the Potency entry in [1], in assay [2] and in [4] was “inactive” in each case.

Turning to `Oc1ccc(C(O)CNCCCCCCNCC(O)c2ccc(O)c(O)c2)cc1O` (stereo unspecified), the Potency result in assay [1], in assay [2] and in assay [4] was “inactive” throughout.

For the compound `CC1(C)[C@H]2CC[C@]1(C)[C@H](O)C2`, the Potency entry in [1], in assay [2] and in assay [4] was “inactive” each time.

Turning to `C[Si](C)O[Si](C)(C)O[Si](C)(C)O[Si](C)C`, the Potency entry in assay [1], in assay [2], in [3] and in assay [4] was “inactive” in each case.

Consider `CC(C)(C)c1cc(O)c(C(C)(C)C)cc1O`, for which the Potency entry in assay [1] and in [2] was “inactive” in each case. Also, the Potency in assay [4] was 48.6 µM (active).

With `CCCCCCCCCC=O`, the Potency result in assay [1], in [2] and in assay [4] was “inactive” in each case.

Regarding `NCc1ccccc1`, the Potency entry in assay [1], in assay [2] and in [4] was “inactive” in each case.

With `COCCOCCOCCOCCOC`, the Potency result in assay [1], in [5], in [3] and in assay [4] was “inactive” throughout.

As for `O=c1[nH]cnc2ccccc12`, the Potency result in assay [1], in assay [5], in [3] and in assay [4] was “inactive” in each case.

With `O=S1(=O)c2cccc3cccc(c23)N1CCCN1CCN(c2ccc(F)cc2)CC1`, the Potency entry in assay [1], in assay [5], in assay [3] and in assay [4] was “inactive” each time.

Take `CN(C)CCCNCCCN`: the Potency in assay [1] was 48.8 µM (active). The Potency entry in [5], in assay [3] and in assay [4] was “inactive” in each case.

For `C#CCOC(=O)[C@@H](C)Oc1ccc(Oc2ncc(Cl)cc2F)cc1`, the Potency entry in [1], in assay [5], in assay [3] and in assay [4] was “inactive” each time.

As for `O=C1CCCCCO1`, the Potency result in [1], in [5] and in assay [4] was “inactive” throughout.

As to `SC1CCCC1`, the Potency result in assay [1], in [5], in assay [3] and in [4] was “inactive” each time.

For the compound `CCCC[C@H]1CN(CC2CCOCC2)C(=O)OC12CCN(C1(C)CCN(C(=O)c3c(C)ncnc3C)CC1)CC2`, the Potency result in assay [1], in assay [2] and in assay [4] was “inactive” throughout.

In the case of `O=C(c1ccc(O)cc1)c1ccc(O)cc1`, the Potency entry in assay [1], in assay [5], in [3] and in assay [4] was “inactive” throughout.

Turning to `Cc1c(Cn2ccnc2)c2ccccc2n1CCC(=O)O`, the Potency result in assay [1], in [2] and in assay [4] was “inactive” throughout.

Take `O=S(=O)(O)c1ccc(O)c2ncccc12`: the Potency entry in assay [1], in assay [2] and in assay [4] was “inactive” in each case.

Take `OC(CCN1CCCCC1)(c1ccccc1)C1CCCCC1` (stereo unspecified): the Potency result in assay [1], in [2] and in [4] was “inactive” each time. Further, the outcome in assay [6], in assay [7], in assay [8], in [9] and in [10] was inactive.

Consider `CC(C)CC=O`, for which the Potency entry in assay [1], in assay [2], in assay [3] and in [4] was “inactive” throughout.

As to `Cc1ccc(C(=O)C(C)CN2CCCCC2)cc1` (stereo unspecified), the Potency result in assay [1], in assay [5], in assay [3] and in assay [4] was “inactive” each time.

In the case of `CC(C)c1ccccc1C(C)C`, the Potency result in assay [1], in [2] and in [4] was “inactive” throughout.

For the compound `Nc1ccc(C(=O)N2CC3CC(CN(Cc4ccccc4)C3)C2)cc1`, the Potency entry in [1], in [5], in assay [3] and in assay [4] was “inactive” in each case.

Turning to `CC(=O)CC(=O)c1ccccc1`, the Potency result in assay [1], in [5], in [3] and in assay [4] was “inactive” throughout.

For `CC(=O)O[C@@H]1C(=O)O[C@@H]2[C@H]1OC(=O)[C@@H]2OC(C)=O`, the Potency result in [1], in assay [5], in assay [3] and in assay [4] was “inactive” each time.

Regarding `CN1CCC[C@@H]1c1cccnc1`, the Potency result in assay [1], in assay [2] and in assay [4] was “inactive” in each case.

For the compound `CCN(CC)C(C)=O`, the Potency entry in [1], in [5], in assay [3] and in assay [4] was “inactive” throughout.

With `Cn1c(NCCN(CCO)CCCc2ccc([N+](=O)[O-])cc2)cc(=O)n(C)c1=O`, the Potency result in [1], in assay [2] and in assay [4] was “inactive” in each case.

As to `O=C(CCN1CCN2CCCC2C1)N1c2ccccc2Sc2ccc(Cl)cc21` (stereo unspecified), in assay [1], the activity change, negative = cytotoxicity is -22.2% [at 15.8 µM]. Further, the activity, negative = inhibition in assay [5] was -11.3% [at 19 µM]. Further, the Potency entry in assay [3] is “inactive”. Also, the viability change, negative = cytotoxic in assay [4] was -8.93% [at 19 µM].

Regarding `CCOC(=O)CC(C)C`, the Potency entry in [1], in assay [2] and in assay [4] was “inactive” in each case.

As to `CC(C)NCC(O)c1cc(O)cc(O)c1` (stereo unspecified), the Potency result in [1], in assay [5] and in assay [4] was “inactive” each time. Also, the result in assay [6], in assay [7], in assay [8], in assay [9] and in assay [10] was inactive.

`CCCCCCCCCCCCC(=O)O`: the Potency entry in [2], in [5], in [3] and in [4] was “inactive” throughout.

Regarding `CC(C)(Oc1ccc(Cl)cc1)C(=O)OCCCOC(=O)C(C)(C)Oc1ccc(Cl)cc1`, the Potency entry in assay [2], in [5], in [3] and in [4] was “inactive” each time.

In the case of `CCCCCCc1ccc(N)cc1`, the Potency entry in assay [2] and in assay [5] was “inactive” in each case.

Regarding `CN1CCC(OC(c2ccccc2)c2ccccc2)CC1`, the Potency entry in [2], in assay [5], in assay [3] and in assay [4] was “inactive” each time.
